The full list was thinned out, with hits kept by preference.
AmpC detergent: qHTS Inhibitors of AmpC Beta-Lactamase (assay with detergent). P00811. AmpC hydrolysis of nitrocefin, absorbance 480 nm, 0.01% Triton. 0.041% of 370,000 active. AID 485294, 2010. Potency, µM (top dose mostly 114 µM), inactives show at the top dose activity change, negative = inhibition, hits mostly inhibitors;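 also: potency is read from the fitted curve at half-maximal effect; 0% = no-compound wells and -100% = no-enzyme wells; nearly all actives have a fitted effect of over 25% in size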
Target sequence (P00811 whole entry, looked up): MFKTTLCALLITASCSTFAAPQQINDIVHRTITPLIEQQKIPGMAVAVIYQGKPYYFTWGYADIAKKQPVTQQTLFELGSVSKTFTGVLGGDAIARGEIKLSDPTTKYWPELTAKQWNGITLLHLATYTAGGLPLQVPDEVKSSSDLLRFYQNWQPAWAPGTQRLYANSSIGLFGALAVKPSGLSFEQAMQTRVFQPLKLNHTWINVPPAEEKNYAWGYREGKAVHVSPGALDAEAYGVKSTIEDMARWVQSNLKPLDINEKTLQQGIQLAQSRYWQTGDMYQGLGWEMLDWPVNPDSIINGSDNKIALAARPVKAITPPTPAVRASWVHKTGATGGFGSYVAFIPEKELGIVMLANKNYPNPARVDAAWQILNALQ
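20 mM phosphate pH 7.0 + 0.01% (detergent screen) or 0.0001% Triton X-100; 5.3 nM AmpC reagent; cpd preinc 15 min RT; nitrocefin (800 uM stock) to start; A480 q20 s × 4 min; Activity was normalised to no-enzyme and no-compound control wells.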
SARS PLpro yeast: qHTS of Yeast-based Assay for SARS-CoV PLP; S. cerevisiae expressing SARS-CoV PLpro, growth rescue; Potency, µM (titrated, usually from 32.9 µM), without a hit: at the highest dose activity, positive = growth rescue, usual class: activators; 0.19% of 330,000 active; AID 485353, 2010; calls by dose curve; also: potency is read from the fitted curve at half-maximal effect; 0% is about no effect; nearly all actives have a fitted effect of over 55% in size
AMA1 RON2 block: qHTS for Inhibitors of AMA1-RON; Towards Development of Antimalarial Drug Lead: Primary Screen. AID 720542, 2013. Plasmodium falciparum AMA1 (3D7) - RON2 peptide interaction. 0.2% of 360,000 active. Potency, µM (titrated, usually from 58.2 µM), for the others: top-dose activity change, negative = inhibition, hits mostly inhibitors. AlphaScreen AMA1-biotinylated RON2 peptide binding;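 also: potency is read from the fitted curve at half-maximal effect; 0% = vehicle wells and -100% = peptide control; nearly all actives have a fitted effect of over 45% in size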
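AMA1 (3D7) with his tag at 25 nM final met compounds first, then biotinylated RON2 peptide at 25 nM; detection used donor plus acceptor beads, 10 µg/mL apiece, read by AlphaScreen after 30 min at room temperature.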
AmpC inh no detg: qHTS Inhibitors of AmpC Beta-Lactamase (assay without detergent) | Potency, µM (titrated, usually from 57.1 µM), for inactives: at the top dose activity change, negative = inhibition, actives largely listed as inhibitors | 0.52% of 330,000 active | P00811 | AmpC nitrocefin hydrolysis, absorbance 480 nm, 0.0001% Triton;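 also: potency is read from the fitted curve at half-maximal effect; plate controls were no compound for no effect and no enzyme for full effect; nearly all actives have a fitted effect of over 20% in size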
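20 mM phosphate pH 7.0 + 0.01% (detergent screen) or 0.0001% Triton X-100; 5.3 nM AmpC reagent; cpd preinc 15 min RT; nitrocefin (800 uM stock) to start; A480 q20 s × 4 min; Activity was normalised to no-enzyme and no-compound control wells.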
Cycloheximide cs: Cycloheximide Counterscreen for Small Molecule Inhibitors of Shiga Toxin. max response, %. 12% of 300,000 active. cell reporter, cycloheximide protein synthesis inhibition counterscreen; in the data active = max response mostly above about 13%, no sharp cut-off; inactive = mostly below about 14%; also: read at 38.3 µM for the half of the compounds with a filed dose; 0% is about no effect
Shiga inhibitor: A qHTS for Small Molecule Inhibitors of Shiga Toxin; AID 2315, 2010; inhibition, % at 38.7 µM; Vero cells, Shiga toxin protein synthesis inhibition reporter; 9.2% of 290,000 active; in the data active = inhibition mostly above about 28%, no sharp cut-off; inactive = mostly below about 43%; also: 0% is about no effect
Starred values were filed as active, the others as inactive; u = inconclusive; x = no result shown; + = active, no number; [ ] = remark or other dose. Unless noted, calls follow the shape of the dose curve; as a rule, active = well fitted curve in the direction sought with a large enough effect; inconclusive = small, poorly fitted or top-dose-only effect, or another doubt; inactive = no such curve, though single readings can be large; an effect the other way counts as inactive or inconclusive.

SMILES	AmpC detergent	SARS PLpro yeast	AMA1 RON2 block	AmpC inh no detg	Cycloheximide cs	Shiga inhibitor
COc1ccc(Cn2c(SCC(=O)NCc3ccco3)nc3ccsc3c2=O)cc1	-1.2%	1.7%	0.1%	-50.3%	17.3*	-40.3
COc1ccc(N2CC(C)(C)C2=O)cc1	7.2%	-1.6%	17.0%	-7.1%	2.5	34.2
CCc1ccc(OCC(=O)NC(=S)Nc2cccc(CO)c2)c(Br)c1	-3.7%	-0.4%	17.4%	-15.8%	22.4*	41.1
COc1ccc(NC(=O)N2CCN(C(=O)C(Cc3ccc(F)cc3)NC(C)=O)CC2)cc1 (stereo not given)	3.7%	-1.0%	5.5%	-4.3%	9.7*	35.2
O=C(NC(=S)NCc1ccccc1)c1cccnc1	1.7%	23.5%	-15.2%	-6.2%	8.0	1.7
c1ccc2oc(NC3=NCN(C4CCCCC4)CN3)nc2c1	u	-1.2%	-2.4%	-18.0%	20.4*	18.2
Cc1ccc(SC[C@H](Cc2ccccc2)N2CCN(CCc3ccccc3)CCC2=O)cc1	-6.8%	-0.4%	-28.5%	29.3%	-1.8	12.7
Cc1noc(C)c1CC(=O)N1CCCC(C(=O)c2ccc(C(C)(C)C)cc2)C1 (stereo not given)	-0.6%	1.8%	0.0%	150.9%	0.0	-4.6
O=C(COC(=O)/C=C/c1ccccc1[N+](=O)[O-])Nc1ccc(OC(F)F)cc1	u	-1.8%	4.5%	-8.7%	7.6	-3.4
COc1cccc(NC(=O)c2cc3ccccc3o/c2=N\O)c1	-17.8%	-19.1%	-1.7%	-15.6%	19.2*	x
C=CCn1c(SCC(C)=O)nc2scc(-c3ccc(C)o3)c2c1=O	-4.3%	x	4.2%	-15.8%	20.1*	18.6*
Cc1cc(C)n(-c2ccc(C(=O)Nc3nnc(C)s3)cc2)n1	-5.8%	6.2%	-5.7%	-5.0%	5.5	-1.5
CC(=O)Nc1nc(C2COc3ccccc3O2)cs1 (stereo not given)	0.9%	-8.4%	16.0%	-11.9%	32.5*	49.5*
CC(C)c1ccc(NC(=O)NCc2ccc(F)cc2)cc1	3.2%	0.4%	-2.2%	-27.5%	10.3	37.6
O=C(NCc1ccccc1Cl)c1ccc2nc(Cc3ccccc3)oc2c1	-9.9%	x	x	x	x	x
CCCc1nnc(NC(=O)CCC(=O)NC2CCCC2)s1	-6.0%	4.7%	-7.2%	-5.4%	-5.1	17.5
Cc1ccc(-c2nn(Cc3ccccc3)cc2C=O)cc1C	-11.1%	-10.1%	11.3%	-1.7%	49.4*	+
COc1ccc(C2NN=C(c3c[nH]c4ccccc34)C2O)cc1 (stereo not given)	5.4%	-1.1%	-0.8%	-26.6%	36.1*	38.3*
COc1cc(CNc2ccc3[nH]c(=O)[nH]c3c2)cc(Br)c1OCc1ccc(F)cc1	1.1%	2.3%	-8.9%	-56.1%	-0.4	-8.3
CCN1CCN(c2ncnc3c2cnn3-c2ccc(Cl)cc2)CC1	4.0%	-1.8%	-3.6%	-4.3%	45.0*	73.9*
COc1ccc(-n2nc([N+](=O)[O-])c(=NCCc3ccc(OC)c(OC)c3)n2O)cc1	-0.9%	12.7%	-17.0%	-2.5%	1.0	-13.0
Cc1cc(C(=O)N/N=C/c2cccc([N+](=O)[O-])c2)c(C)n1-c1ccccc1	-5.7%	7.6%	17.8%	-57.7%	43.0*	86.5*
COc1ccc(Nc2oc(COc3ccc(Cl)cc3)nc2C#N)cc1	-17.8%	3.6%	2.4%	-28.1%	1.9	-3.4
O=C(c1ccc([N+](=O)[O-])s1)N1CCN(c2ccccn2)CC1	-7.8%	-8.0%	-0.2%	-15.3%	-2.1	-12.9
COc1ccc(C(=O)CC(=O)c2ccccc2)cc1	x	x	34.1%	x	x	x
SMILES	AmpC detergent	SARS PLpro yeast	AMA1 RON2 block	AmpC inh no detg	Cycloheximide cs	Shiga inhibitor
CCCN1CCC(=O)N([C@H](CSc2ccccc2)CC(C)C)CC1	-2.9%	4.6%	-3.3%	119.4%	45.2*	42.0*
CCN(CC)S(=O)(=O)c1cc(C(=O)Nc2ccccc2C(=O)O)ccc1OC	-5.9%	-8.7%	-2.1%	-15.9%	1.2	3.7
Cc1cc(Br)ccc1OCc1nnc(-c2ccccc2)o1	x	x	0.0%	x	x	x
Cc1ccc(NC(=O)N2CCCCCC2)cc1	-6.2%	-3.1%	-3.5%	1.4%	35.8*	83.7*
Cc1ccc(NC(=O)C2CCCN(S(=O)(=O)c3ccc4[nH]c(=O)ccc4c3)C2)cc1Cl (stereo not given)	-4.9%	x	x	x	x	x
CCC(C)(C)NC(=O)c1ccc2c(c1)OCCO2	-12.7%	-0.5%	4.8%	-15.4%[11.4 µM]	16.0*	44.7
COc1ccc(NC(=O)NCCN2CCCCC2)cc1	-4.0%	-0.3%	5.1%	-0.5%	-1.2	18.3
CCCNC(=O)N1[C@H](c2cccs2)[C@@H](C)C(=O)[C@@H](C)[C@@H]1c1cccs1	16.3%	x	x	x	x	x
COc1ccc(C(=O)CSc2ncn[nH]2)cc1OC	u	-2.8%	1.6%	-26.6%	1.8	14.2
c1ccc2[nH]c(SCCN3CCOCC3)nc2c1	-5.9%	2.6%	8.5%	-14.5%	19.5*	25.2
C(=N\Nc1nc(-c2ccccc2)cs1)/c1cccnc1	1.6%	-30.6%	36.3%	-5.3%	46.3*	61.5*
CCN(CC(=O)Nc1ccc2c(c1)OCCO2)S(=O)(=O)c1cccs1	-2.5%	21.9%	9.6%	-8.7%	27.9*	51.9*
CCN(Cc1nc(-c2ccccc2)no1)C(=O)c1ccoc1C	-7.5%	0.5%	1.2%	0.3%	-3.4	4.4
Fc1ccc2nc(-c3ccccc3)ccc2c1	x	x	42.3%	x	x	x
COc1ccccc1-c1cc(C(=O)NCCc2ccccc2)no1	-0.9%	7.8%	11.7%	-35.7%	53.8*	147.0*
CCOCCc1nn2c(=O)cc(COC(=O)COc3ccc(C)c(C)c3)nc2s1	9.5%	x	x	x	x	x
COc1ccc(NC(=O)CSc2nnc(C)n2Cc2ccccc2)cc1	-0.8%	11.0%	2.0%	6.9%	1.2	4.4
N/C(=N\OC(=O)Cc1cccs1)c1ccc([N+](=O)[O-])cc1	-1.4%	-47.9%	-22.0%	-16.1%	31.2*	+
O=C(O)CCCCCN1C(=O)C(O)=C(C(=O)/C=C/c2ccccc2)C1c1ccccc1[N+](=O)[O-] (stereo not given)	-6.6%	-1.0%	-11.2%	-32.5%	14.2*	41.2
CC1CCCC(NC(=O)CCCCCn2c(=S)[nH]c3ccsc3c2=O)C1C (stereo not given)	x	x	158.8%	x	x	x
Cc1cc(C(=O)N/N=C/C=C/c2ccccc2)n[nH]1	0.1%	-2.3%	59.2%	-4.9%	6.7	36.3
CCc1nnc(NC(=O)c2ccc(C)o2)s1	-4.3%	-1.4%	-12.9%	-17.1%	36.2*	44.0*
Cc1ccccc1Cn1ccc(NC(=O)c2onc(C)c2Cl)n1	-7.8%	-19.3%	-3.7%	-19.8%	28.6*	75.9*
